# Active and inactive are the calls of the source. Rule for the calls: active = hit-call score of the fitted dose curve at least 0.9, where 1 is the maximum; inactive = score below 0.9.
# Tests used:
# Conditions in all cases: mRNA level, 48 h; actives raise or lower the signal
# [1] = read-out: Intercellular Adhesion Molecule 1 (ICAM1), ICAM1 (gene 3383); assay: LTEA_HepaRG_ICAM1: Life Technologies and Expression Analysis (LTEA) Assay for Intercellular Adhesion Molecule 1 (ICAM1) using HepaRG (AID 2283507)
# Method in brief: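 Differentiated HepaRG cells in serum-free induction medium were exposed in duplicate for 48 h to eight half-log concentrations up to 100 uM in 0.5% DMSO. Transcript levels were measured by qRT-PCR normalized to ACTB, GAPDH and POLR2A; bidirectional fits relative to DMSO.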
# [2] = read-out: Insulin-like growth factor-binding protein 1 (IGFBP1), IGFBP1 (gene 3484); assay: LTEA_HepaRG_IGFBP1: Life Technologies and Expression Analysis (LTEA) Assay for Insulin-like growth factor-binding protein 1 (IGFBP1) using HepaRG (AID 2283508)
# Method in brief: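 Differentiated human HepaRG cells in serum-free induction medium were exposed in duplicate for 48 h to eight concentrations, top 100 uM with half-log dilutions, in 0.5% DMSO. Transcript levels came from qRT-PCR normalised to ACTB, GAPDH and POLR2A, fitted bidirectionally against DMSO.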
# [3] = read-out: Interleukin 6 (IL6), IL6 (gene 3569); assay: LTEA_HepaRG_IL6: Life Technologies and Expression Analysis (LTEA) Assay for Interleukin 6 (IL6) using HepaRG (AID 2283509)
# Method in brief: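 Changes in IL6 mRNA, up or down relative to 0.5% DMSO controls, were derived from concentration-response curves in human HepaRG cells treated for 48 h at up to 100 uM, with ACTB, GAPDH and POLR2A as normalizers.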
# [4] = read-out: Interleukin 6 Receptor (IL6R), IL6R (gene 3570); assay: LTEA_HepaRG_IL6R: Life Technologies and Expression Analysis (LTEA) Assay for Interleukin 6 Receptor (IL6R) using HepaRG (AID 2283510)
# Method in brief: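 In this HepaRG screen, test chemicals act on cells for 48 h at up to 100 uM (eight half-log points, duplicate wells). IL6R expression is quantified by qRT-PCR after normalization to ACTB, GAPDH and POLR2A, with DMSO as baseline.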
# [5] = read-out: Potassium channel subfamily K member 1 (KCNK1), KCNK1 (gene 3775); assay: LTEA_HepaRG_KCNK1: Life Technologies and Expression Analysis (LTEA) Assay for Potassium channel subfamily K member 1 (KCNK1) using HepaRG (AID 2283511)
# Method in brief: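 Human HepaRG cultures receive test chemicals for 48 h in 0.5% DMSO, top concentration 100 uM with half-log dilutions. Induction or suppression of KCNK1 mRNA relative to DMSO is derived by bidirectional fitting of qRT-PCR data.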
# [6] = read-out: JUN Transcription Factor, JUN (gene 3725); assay: LTEA_HepaRG_JUN: Life Technologies and Expression Analysis (LTEA) Assay for JUN Transcription Factor using HepaRG (AID 2283513)
# Method in brief: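 Gene-expression endpoint: JUN mRNA (qRT-PCR, normalized to three reference genes) in HepaRG cultures treated 48 h with chemicals, duplicate wells, 100 uM maximum with half-log dilutions; bidirectional fitting relative to 0.5% DMSO.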
# [7] = read-out: Lipase C (LIPC), LIPC (gene 3990); assay: LTEA_HepaRG_LIPC: Life Technologies and Expression Analysis (LTEA) Assay for Lipase C (LIPC) using HepaRG (AID 2283514)
# Method in brief: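 In this multiplexed gene-expression screen, human HepaRG cultures received test chemicals for 48 h across eight concentrations with 100 uM highest, in duplicate. Values reflect LIPC mRNA induction or suppression versus DMSO vehicle, from normalized qRT-PCR.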
# [8] = read-out: Lipoprotein lipase (LPL), LPL (gene 4023); assay: LTEA_HepaRG_LPL: Life Technologies and Expression Analysis (LTEA) Assay for Lipoprotein lipase (LPL) using HepaRG (AID 2283515)
# Method in brief: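 Concentration-response testing used half-log steps from 100 uM in 0.5% DMSO on human HepaRG cells, 48 h, duplicate wells. Phenobarbital 1 mM served as induction control; LPL mRNA was normalized to ACTB, GAPDH, POLR2A.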
# [9] = read-out: MicroRNA 122 (MIR122), gene 406906; assay: LTEA_HepaRG_MIR122: Life Technologies and Expression Analysis (LTEA) Assay for MicroRNA 122 (MIR122) using HepaRG (AID 2283516); note: the transcript read is the microRNA miR-122
# Method in brief: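 Changes in transcript abundance, up or down relative to 0.5% DMSO vehicle, were scored after 48 h chemical treatment of HepaRG cells (maximum 100 uM). Quantification used TaqMan qRT-PCR normalized to housekeeping genes.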
# [10] = read-out: matrix metalloproteinase-10 (MMP10), MMP10 (gene 4319); assay: LTEA_HepaRG_MMP10: Life Technologies and Expression Analysis (LTEA) Assay for matrix metalloproteinase-10 (MMP10) using HepaRG (AID 2283517)
# Method in brief: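 In differentiated HepaRG cultures kept in 0.5% DMSO, test chemicals act for 48 h over an eight-point range with a top dose of 100 uM. Expression is then quantified by TaqMan RT-PCR against ACTB, GAPDH and POLR2A.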
# [11] = read-out: MYC, MYC (gene 4609); assay: LTEA_HepaRG_MYC: Life Technologies and Expression Analysis (LTEA) Assay for MYC using HepaRG (AID 2283518)
# Method in brief: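 Differentiated human HepaRG cells, plated 48 h then switched to serum-free induction medium, were exposed in duplicate for 48 h to 8-point half-log series up to 100 uM in 0.5% DMSO. MYC mRNA measured by qRT-PCR, normalized to ACTB/GAPDH/POLR2A.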
# [12] = read-out: Paternally Expressed 10 (PEG10), PEG10 (gene 23089); assay: LTEA_HepaRG_PEG10: Life Technologies and Expression Analysis (LTEA) Assay for Paternally Expressed 10 (PEG10) using HepaRG (AID 2283520);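 for AC50: PEG10 transcript by qRT-PCR normalised to ACTB GAPDH and POLR2A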
# Method in brief: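 After 48 h exposure of differentiated HepaRG cells (0.5% DMSO vehicle, eight concentrations up to 100 uM, duplicates), PEG10 mRNA was measured by TaqMan qRT-PCR. Values were normalised to endogenous control genes and analysed bidirectionally against vehicle.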
# [13] = read-out: Nuclear factor NF-kappa-B p105 subunit (Homo sapiens) (UniProt P19838); assay: LTEA_HepaRG_NFKB1: Life Technologies and Expression Analysis (LTEA) Assay for Nuclear Factor Kappa B Subunit 1 (NFKB1) using HepaRG (AID 2283521);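 note: TaqMan qRT-PCR transcript normalised to ACTB GAPDH and POLR2A housekeeping genes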
# Method in brief: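 Differentiated human HepaRG cells in serum-free induction medium with 0.5% DMSO were exposed for 48 h to eight half-log concentrations, top 100 uM, in duplicate. NFKB1 mRNA measured by Fluidigm TaqMan qRT-PCR, normalised to ACTB, GAPDH and POLR2A; bidirectional fit versus DMSO.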
# [14] = read-out: Protein phosphatase 2A (PPP2R4), PTPA (gene 5524); assay: LTEA_HepaRG_PPP2R4: Life Technologies and Expression Analysis (LTEA) Assay for Protein phosphatase 2A (PPP2R4) using HepaRG (AID 2283522)
# Method in brief: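 Using HepaRG cultures maintained in 0.5% DMSO, chemicals are tested 48 h at up to 100 uM in duplicate. Induction or suppression of PPP2R4 mRNA, measured by qRT-PCR, is fitted bidirectionally against the vehicle baseline.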
# [15] = read-out: Phosphatase and tensin (PTEN), PTEN (gene 5728); assay: LTEA_HepaRG_PTEN: Life Technologies and Expression Analysis (LTEA) Assay for Phosphatase and tensin (PTEN) using HepaRG (AID 2283523)
# Method in brief: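 Expression of PTEN is quantified in the human liver line HepaRG following two days of dosing (top concentration 100 uM, half-log dilutions, 0.5% DMSO). Values derive from bidirectional curve fitting relative to DMSO controls.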
# [16] = read-out: solute carrier (SLC22A1), SLC22A1 (gene 6580); assay: LTEA_HepaRG_SLC22A1: Life Technologies and Expression Analysis (LTEA) Assay for solute carrier (SLC22A1) using HepaRG (AID 2283524);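 for AC50: TaqMan qRT-PCR normalized to ACTB GAPDH and POLR2A housekeeping genes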
# Method in brief: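 Transcript induction or suppression of SLC22A1 in human HepaRG cultures is scored after 48 h chemical treatment, with DMSO (0.5%) as baseline for bidirectional fitting. Concentrations span eight half-log points topping at 100 uM.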
# [17] = read-out: Pyruvate Dehydrogenase Kinase 4 (PDK4), PDK4 (gene 5166); assay: LTEA_HepaRG_PDK4: Life Technologies and Expression Analysis (LTEA) Assay for Pyruvate Dehydrogenase Kinase 4 (PDK4) using HepaRG (AID 2283525)
# Method in brief: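 Eight-point, half-log concentration series (max 100 uM, 0.5% DMSO) applied to differentiated HepaRG cells for 48 h in duplicate. Endpoint: PDK4 mRNA induction or repression by qRT-PCR against DMSO baseline.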
# [18] = read-out: NAD(P)H dehydrogenase [quinone] 1 (NQO1), NQO1 (gene 1728); assay: LTEA_HepaRG_NQO1: Life Technologies and Expression Analysis (LTEA) Assay for NAD(P)H dehydrogenase [quinone] 1 (NQO1) using HepaRG (AID 2283526)
# Method in brief: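 In this assay, gene expression is read by qRT-PCR after 48 h exposure of HepaRG cells to eight concentrations (max 100 uM, half-log) in 0.5% DMSO. Each chemical runs in duplicate, and activity is scored relative to vehicle.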
# [19] = read-out: Keratin 19 (KRT19), KRT19 (gene 3880); assay: LTEA_HepaRG_KRT19: Life Technologies and Expression Analysis (LTEA) Assay for Keratin 19 (KRT19) using HepaRG (AID 2283512)
# Method in brief: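 Differentiated human HepaRG cells, plated 48 h, were exposed in duplicate for 48 h in serum-free induction medium to eight half-log concentrations up to 100 uM in 0.5% DMSO. KRT19 mRNA was quantified by qRT-PCR, normalized to ACTB, GAPDH and POLR2A, and fitted bidirectionally versus DMSO.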
# [20] = read-out: matrix metalloproteinase-3 (MMP3), MMP3 (gene 4314); assay: LTEA_HepaRG_MMP3: Life Technologies and Expression Analysis (LTEA) Assay for matrix metalloproteinase-3 (MMP3) using HepaRG (AID 2283519)
# Method in brief: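 Human liver HepaRG cultures received chemicals (top concentration 100 uM, 0.5% DMSO) for 48 h in duplicate. MMP3 mRNA induction or loss was then assessed via TaqMan qRT-PCR with housekeeping-gene normalisation.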
# Sequence of Nuclear factor NF-kappa-B p105 subunit (Homo sapiens) (P19838 whole entry, looked up): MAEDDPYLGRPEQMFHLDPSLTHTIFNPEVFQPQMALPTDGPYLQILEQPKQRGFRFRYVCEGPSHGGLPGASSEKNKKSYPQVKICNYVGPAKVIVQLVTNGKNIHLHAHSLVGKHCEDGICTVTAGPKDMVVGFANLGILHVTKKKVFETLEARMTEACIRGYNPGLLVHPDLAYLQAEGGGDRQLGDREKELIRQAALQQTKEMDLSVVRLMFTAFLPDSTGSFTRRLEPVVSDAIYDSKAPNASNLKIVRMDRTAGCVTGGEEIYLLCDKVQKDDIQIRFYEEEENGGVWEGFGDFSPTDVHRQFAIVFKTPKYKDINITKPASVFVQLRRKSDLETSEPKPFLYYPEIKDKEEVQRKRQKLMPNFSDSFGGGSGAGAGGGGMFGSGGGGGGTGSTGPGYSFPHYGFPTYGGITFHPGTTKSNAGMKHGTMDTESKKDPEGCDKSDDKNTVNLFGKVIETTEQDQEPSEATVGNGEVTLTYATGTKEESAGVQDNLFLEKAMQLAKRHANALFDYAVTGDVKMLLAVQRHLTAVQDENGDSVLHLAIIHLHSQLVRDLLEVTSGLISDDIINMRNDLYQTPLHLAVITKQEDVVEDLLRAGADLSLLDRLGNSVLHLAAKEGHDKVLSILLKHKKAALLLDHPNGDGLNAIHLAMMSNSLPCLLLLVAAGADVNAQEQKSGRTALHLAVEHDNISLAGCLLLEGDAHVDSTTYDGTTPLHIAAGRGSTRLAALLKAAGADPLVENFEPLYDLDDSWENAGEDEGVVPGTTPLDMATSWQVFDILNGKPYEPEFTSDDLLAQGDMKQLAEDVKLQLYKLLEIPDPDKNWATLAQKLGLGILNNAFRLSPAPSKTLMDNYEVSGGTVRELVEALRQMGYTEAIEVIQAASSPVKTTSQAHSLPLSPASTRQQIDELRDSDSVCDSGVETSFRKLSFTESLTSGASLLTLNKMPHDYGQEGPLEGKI
compound,measurement,setting,value
CCCCCCCCOC(=O)c1ccccc1C(=O)OCCCCCCCC,outcome,[1],inactive
same,outcome,[2],inactive
same,outcome,[3],inactive
same,outcome,[4],inactive
same,outcome,[5],inactive
same,outcome,[6],inactive
same,outcome,[7],inactive
same,outcome,[8],inactive
same,outcome,[9],inactive
same,outcome,[10],inactive
same,outcome,[11],inactive
same,outcome,[12],inactive
same,outcome,[13],inactive
same,outcome,[14],inactive
same,outcome,[15],inactive
same,outcome,[16],inactive
same,outcome,[17],inactive
same,outcome,[18],inactive
CN(C)CCO,outcome,[2],inactive
same,outcome,[3],inactive
same,outcome,[4],inactive
same,outcome,[5],inactive
same,outcome,[19],inactive
same,outcome,[6],inactive
same,outcome,[7],inactive
same,outcome,[8],inactive
same,outcome,[9],inactive
same,outcome,[10],inactive
same,outcome,[11],inactive
same,outcome,[12],inactive
same,outcome,[13],inactive
same,outcome,[14],inactive
same,outcome,[15],inactive
same,outcome,[16],inactive
same,outcome,[17],inactive
same,outcome,[18],inactive
C1CC2OC2CC1C1CO1 (configuration not stated),outcome,[1],inactive
same,outcome,[2],inactive
same,outcome,[3],inactive
same,outcome,[4],inactive
same,outcome,[5],inactive
same,outcome,[19],inactive
same,outcome,[6],inactive
same,outcome,[7],inactive
same,outcome,[8],inactive
same,outcome,[9],inactive
same,outcome,[10],inactive
same,outcome,[11],inactive
same,outcome,[12],inactive
same,outcome,[13],inactive
same,outcome,[14],inactive
same,outcome,[15],inactive
same,outcome,[16],inactive
same,outcome,[17],inactive
same,outcome,[18],inactive
O=C(O)C(F)(F)C(F)(F)C(F)(F)C(F)(F)C(F)(F)F,outcome,[1],inactive
same,outcome,[2],inactive
same,outcome,[3],inactive
same,outcome,[4],inactive
same,outcome,[5],inactive
same,outcome,[19],inactive
same,outcome,[6],inactive
same,outcome,[7],inactive
same,outcome,[8],inactive
same,outcome,[9],inactive
same,outcome,[10],inactive
same,outcome,[11],inactive
same,outcome,[12],inactive
same,outcome,[14],inactive
same,outcome,[15],inactive
same,outcome,[16],inactive
same,AC50,[17],14.9 µM (active)
same,outcome,[18],inactive
C=CC(=O)NCNC(=O)C=C,outcome,[1],inactive
same,outcome,[2],inactive
same,AC50,[3],50 µM (active)
same,outcome,[4],inactive
same,outcome,[5],inactive
same,outcome,[19],inactive
same,outcome,[6],inactive
same,outcome,[7],inactive
same,outcome,[8],inactive
same,outcome,[9],inactive
same,outcome,[10],inactive
same,outcome,[11],inactive
same,outcome,[12],inactive
same,outcome,[13],inactive
same,outcome,[14],inactive
same,outcome,[15],inactive
same,AC50,[16],30.6 µM (active)
same,outcome,[17],inactive
same,outcome,[18],inactive
O=C(O)C(F)(F)C(F)(F)C(F)(F)C(F)(F)C(F)(F)C(F)(F)C(F)(F)C(F)(F)C(F)(F)F,AC50,[2],27.9 µM (active)
same,AC50,[3],71.7 µM (active)
same,outcome,[4],inactive
same,outcome,[5],inactive
same,AC50,[6],50 µM (active)
same,AC50,[7],21.1 µM (active)
same,AC50,[8],89.2 µM (active)
same,AC50,[9],63.1 µM (active)
same,AC50,[10],37.1 µM (active)
same,AC50,[11],22.8 µM (active)
same,outcome,[20],inactive
same,AC50,[12],12.1 µM (active)
same,outcome,[13],inactive
same,AC50,[14],88.9 µM (active)
same,AC50,[15],82.2 µM (active)
same,AC50,[16],41.2 µM (active)
same,AC50,[17],25.7 µM (active)
same,outcome,[18],inactive
Cc1cc2c3c(c1)C(c1ccccc1)=N[C@@H](NC(=O)c1ccncc1)C(=O)N3CC2,outcome,[2],inactive
same,outcome,[3],inactive
same,outcome,[4],inactive
same,outcome,[5],inactive
same,outcome,[19],inactive
same,AC50,[6],50 µM (active)
same,AC50,[7],34.9 µM (active)
same,AC50,[8],21.1 µM (active)
same,outcome,[9],inactive
same,outcome,[10],inactive
same,outcome,[11],inactive
same,outcome,[12],inactive
same,outcome,[14],inactive
same,outcome,[15],inactive
same,AC50,[16],50 µM (active)
same,AC50,[17],50 µM (active)
same,outcome,[18],inactive

# From PubChem BioAssay (EPA / NIEHS)
